High-throughput results from PubChem.
NR3A LBD binder: binders of NR3A ligand-binding domain, primary screen, biophysical, differential scanning fluorimetry, uHTS. Glutamate receptor ionotropic, NMDA 3A (GRIN3A) ligand-binding domain. NR3A LBD differential scanning fluorimetry, Tm shift; 0% = protein alone, 100% = glycine-bound protein. Tm shift relative to glycine control, % at 25 µM. 340,000 compounds, 2.5% hits. AID 1259313, 2017;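 active = melting temperature shift of at least 10% of the positive control shift, at one fixed dose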
HGIII-sPLA2 inh: human group III sPLA2 inhibitors, primary screen, biochemical, QFRET, BODIPY PC-A2 liposome substrate | QFRET BODIPY PC-A2 liposome hydrolysis, fluorescence | inhibition, % at 12.2 µM | 370,000 compounds, 0.56% hits | AID 743126, 2013;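 active = inhibition above mean plus 3 SD of compounds lying within the high and low control bounds, cut at about 19% in these data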;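 also: 0% = median of test compound wells and 100% = no enzyme DMSO wells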
Target sequence (Q9NZ20 whole entry, looked up): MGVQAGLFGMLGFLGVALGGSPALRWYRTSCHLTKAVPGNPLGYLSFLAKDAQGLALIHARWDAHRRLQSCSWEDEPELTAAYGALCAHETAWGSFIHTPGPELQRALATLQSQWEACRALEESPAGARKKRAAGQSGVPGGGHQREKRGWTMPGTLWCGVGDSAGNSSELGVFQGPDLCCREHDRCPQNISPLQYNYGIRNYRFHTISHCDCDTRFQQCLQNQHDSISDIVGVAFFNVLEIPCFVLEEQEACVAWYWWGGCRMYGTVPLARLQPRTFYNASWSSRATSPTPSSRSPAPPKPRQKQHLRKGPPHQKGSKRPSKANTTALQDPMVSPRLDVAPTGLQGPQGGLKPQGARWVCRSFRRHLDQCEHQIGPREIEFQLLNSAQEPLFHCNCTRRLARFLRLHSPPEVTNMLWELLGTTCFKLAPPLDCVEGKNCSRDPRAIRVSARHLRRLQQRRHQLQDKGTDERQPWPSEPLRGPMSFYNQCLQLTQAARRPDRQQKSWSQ
UBC9 SUMO inh: inhibitors of in vitro SUMOylation cascade, primary screen, biochemical, HTRF, uHTS | AID 2006, 2009 | inhibition, % at 35 µM | 290,000 compounds, 0.36% hits | SUMO-conjugating enzyme UBC9 (Homo sapiens), P63279 | HTRF SUMOylation assay, SAE1/SAE2 + UBC9; in the data active = inhibition above about 50%, passing the limit was not always enough
UBC13 polyUb: UBC13 polyubiquitin chain formation inhibitors, primary screen, biochemical, TR-FRET, uHTS; AID 485273, 2010; 330,000 compounds, 0.47% hits; inhibition, % at 20 µM; in the data active = inhibition above about 45%, passing the limit was not always enough
Starred values were filed as active, the others as inactive. Hits are enriched below; roughly 3.3% of the tested compounds scored in any of these assays.

Results for c1ccc(Sc2ncnc3c2oc2ccccc23)cc1 ?
NR3A LBD binder: 34*; UBC9 SUMO inh: 15; UBC13 polyUb: 23

How did COc1cccc(NC(=O)Nc2cc(C)on2)c1 do in these assays?
NR3A LBD binder: -2; HGIII-sPLA2 inh: -3; UBC9 SUMO inh: -9; UBC13 polyUb: 6

Results for CC(C)C(=O)Nc1ccc(C(=O)N/N=C/c2cc(Br)cc(Br)c2O)cc1 ?
NR3A LBD binder: 31*; HGIII-sPLA2 inh: 12; UBC9 SUMO inh: 17; UBC13 polyUb: -36

Results for Cc1cc(=O)n(CCCc2ccccc2)[nH]1 ?
NR3A LBD binder: -3; HGIII-sPLA2 inh: 1; UBC13 polyUb: 3

What do the screens show for `O=S(=O)(Nc1cccc2ccccc12)c1cccs1`?
NR3A LBD binder: 1; HGIII-sPLA2 inh: -7; UBC9 SUMO inh: -3; UBC13 polyUb: 1

What do the screens show for `O=C(CN1C(=O)S/C(=C/c2ccccn2)C1=O)N1CCOCC1`?
NR3A LBD binder: 0; HGIII-sPLA2 inh: 7; UBC9 SUMO inh: 3; UBC13 polyUb: -13

What do the screens show for `NS(=O)(=O)c1ccc(CCNC(=O)c2cc(-c3cc(Cl)ccc3O)n[nH]2)cc1`?
NR3A LBD binder: 25*; HGIII-sPLA2 inh: -19; UBC9 SUMO inh: 13; UBC13 polyUb: 20

How did COc1ccc(Cl)cc1C(=O)Nc1ccc2c(c1)OCCO2 do in these assays?
NR3A LBD binder: -1; HGIII-sPLA2 inh: 8; UBC9 SUMO inh: -2; UBC13 polyUb: 4

Results for COC(=O)C1CN(Cc2ccc(OC)cc2)CCS(=O)(=O)N1Cc1cn(Cc2ccc(F)cc2)nn1 (configuration not stated) ?
HGIII-sPLA2 inh: 0

What do the screens show for `Cc1ccc2c(c1)C(=O)CC(c1ccccc1)S2` (configuration not stated)?
NR3A LBD binder: 13*; HGIII-sPLA2 inh: 11

What do the screens show for `CCn1c(COc2ccc(C)cc2)nnc1SCC(=O)Nc1ccc(Oc2ccccc2)cc1`?
HGIII-sPLA2 inh: -2

How did CN(Cc1ccccc1)C(=O)c1cccc(NC(=O)Cc2ccc(NC(=O)C3CCN(C(=O)CCc4ccccc4)CC3)cc2)c1 do in these assays?
NR3A LBD binder: 17*; HGIII-sPLA2 inh: -36

Results for O=C(NCc1ccccc1Cl)c1ccccc1CCc1ccccc1 ?
NR3A LBD binder: -1; HGIII-sPLA2 inh: -8; UBC9 SUMO inh: -7; UBC13 polyUb: -8

How did COC(=O)c1cc(OC)c(OC)cc1NC(=S)Nc1cc(Cl)ccc1OC do in these assays?
NR3A LBD binder: -3; HGIII-sPLA2 inh: 13; UBC9 SUMO inh: -2; UBC13 polyUb: 43

What do the screens show for `Cc1onc(-c2ccccc2)c1C(=O)OCC(=O)Nc1cccc(Cl)c1`?
NR3A LBD binder: 13*; HGIII-sPLA2 inh: -28; UBC13 polyUb: 4

What do the screens show for `Oc1[nH]c(=S)sc1C=C1N=c2ccccc2=N1`?
NR3A LBD binder: 18*; HGIII-sPLA2 inh: 1; UBC9 SUMO inh: 3; UBC13 polyUb: -13

What do the screens show for `C=C(CN(C)C)C(=O)c1cc(C)ccc1C`?
NR3A LBD binder: 11*; HGIII-sPLA2 inh: 6

Results for CCOC(=O)c1sc(NC(=O)Nc2ccccc2)cc1C ?
NR3A LBD binder: 43*; HGIII-sPLA2 inh: -27; UBC9 SUMO inh: -15; UBC13 polyUb: 13

Results for O=C(Nc1ccc(F)cc1)Nc1sccc1-c1nc2ccccc2s1 ?
NR3A LBD binder: 31*; HGIII-sPLA2 inh: 1; UBC9 SUMO inh: 3; UBC13 polyUb: 12

What do the screens show for `Cc1noc(C)c1COC(=O)c1ccc(-c2nc3ccccc3s2)s1`?
NR3A LBD binder: 21*; HGIII-sPLA2 inh: 2; UBC9 SUMO inh: -1; UBC13 polyUb: 37

Results for Cn1c(Cc2cccs2)nnc1SCC(=O)Nc1ccc(OCc2ccccc2)cc1 ?
HGIII-sPLA2 inh: -17

What do the screens show for `COc1ccc(-c2cc(C(=O)OCC(=O)Nc3ccc4c(c3)OCO4)c3ccccc3n2)cc1`?
NR3A LBD binder: 15*; HGIII-sPLA2 inh: -6; UBC9 SUMO inh: 1; UBC13 polyUb: -6

Results for COC(=O)C[C@H]1CC[C@H]2[C@H](COc3ccc(NC(=O)Cc4cccs4)cc3C(=O)N2C)O1 ?
HGIII-sPLA2 inh: 2

How did Cc1[nH]n(-c2ccccc2)c(=O)c1C=Nc1ccc2[nH]c(=O)[nH]c2c1 do in these assays?
NR3A LBD binder: 33*; HGIII-sPLA2 inh: 0; UBC9 SUMO inh: 22; UBC13 polyUb: -12

How did c1coc(CNC2CCCCCCC2)c1 do in these assays?
NR3A LBD binder: 11*; HGIII-sPLA2 inh: 7; UBC9 SUMO inh: 22; UBC13 polyUb: 5

What do the screens show for `CCCC1CCC2(CC1)CCC2OC(=S)Nc1cccc(C(F)(F)F)c1` (configuration not stated)?
HGIII-sPLA2 inh: 5

Results for O=C(CN1C(=O)S/C(=C\c2ccccc2)C1=O)Nc1cc([N+](=O)[O-])ccc1O ?
NR3A LBD binder: 23*; HGIII-sPLA2 inh: -23; UBC9 SUMO inh: 10; UBC13 polyUb: -30

Results for O=[N+]([O-])c1ccc(S(=O)(=O)Nc2cccc(-c3ccc(N4CCOCC4)nn3)c2)cc1 ?
NR3A LBD binder: 72*; HGIII-sPLA2 inh: 3; UBC13 polyUb: -6

Results for O=C(O)c1ccc(-c2nc(-c3ccccc3)c(-c3cccs3)[nH]2)cc1 ?
NR3A LBD binder: 1; HGIII-sPLA2 inh: -1; UBC9 SUMO inh: 30; UBC13 polyUb: 14

Results for COc1ccc(C(=O)N/N=C/c2ccc(OC(=O)c3cccc4ccccc34)c([N+](=O)[O-])c2)cc1 ?
NR3A LBD binder: 12*; HGIII-sPLA2 inh: 8; UBC9 SUMO inh: 11; UBC13 polyUb: -40

Results for Oc1ccc(Cl)cc1Cc1cc(Cl)ccc1O ?
NR3A LBD binder: 17*; HGIII-sPLA2 inh: -68; UBC9 SUMO inh: -21; UBC13 polyUb: -13

How did CCC(C)[C@H](NC(=O)C1COC(O)([C@H](Cc2ccccc2)NC(=O)[C@@H](NC(=O)OCc2ccccc2)C(C)C)CN1C)C(=O)N[C@H](C(=O)OC)C(C)C (some centres not stated) do in these assays?
HGIII-sPLA2 inh: -2

How did COc1ccc(NC(=O)COC(=O)CC2Sc3ccccc3NC2=O)cc1 (configuration not stated) do in these assays?
NR3A LBD binder: 4; HGIII-sPLA2 inh: -9; UBC13 polyUb: -1

Results for O=[N+]([O-])c1cccc(NCCCN2CCC(C(O)(c3ccccc3)c3ccccc3)CC2)c1 ?
HGIII-sPLA2 inh: -22

How did CC(C)Oc1ccc(/C=N/NC(=O)c2nnn(-c3nonc3N)c2CN(C)c2ccccc2)cc1 do in these assays?
NR3A LBD binder: 11*; HGIII-sPLA2 inh: -10; UBC9 SUMO inh: -28; UBC13 polyUb: -30

Results for COc1cccc(NC2=CC(=O)CC(C)(C)C2)c1 ?
NR3A LBD binder: 0; HGIII-sPLA2 inh: 7; UBC9 SUMO inh: 12; UBC13 polyUb: 0
